Bioassay records as filed in PubChem.
GLD-1 TGE inh: GLD-1-TGE RNA interaction inhibition (C. elegans). Q17339. purified GLD-1 + fluorescein TGE RNA, fluorescence polarization. inhibition, % at 5.96 µM. 320,000 tested, 0.44% active. AID 2280;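 active means percent inhibition above a per-plate cutoff, the plate mean of test compounds plus 3 SD, cut at about 30% in these data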;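 further: 0% = DMSO wells with GLD-1 and probe and 100% = wells lacking GLD-1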
MEX-5 binding: C. elegans MEX-5 TCR-2 RNA binding activity | Q9XUB2 | MEX-5/FITC-TCR2 RNA binding, fluorescence polarization; active compounds read low | activity score (negative = inhibition of binding), % at 10 µM | 300,000 tested, 0.38% active;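 active means inhibition past about -25% in most replicates, and total fluorescence under double the plate's negative control median, limit read from the data; inconclusive means replicates evenly split on the limit, or fluorescence at least double controls; inactive means too little inhibition in most replicates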;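 further: 0% = DMSO and -100% = 5 µM competing unlabeled TCR2 RNA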
Target sequence (Q9XUB2 whole entry, looked up): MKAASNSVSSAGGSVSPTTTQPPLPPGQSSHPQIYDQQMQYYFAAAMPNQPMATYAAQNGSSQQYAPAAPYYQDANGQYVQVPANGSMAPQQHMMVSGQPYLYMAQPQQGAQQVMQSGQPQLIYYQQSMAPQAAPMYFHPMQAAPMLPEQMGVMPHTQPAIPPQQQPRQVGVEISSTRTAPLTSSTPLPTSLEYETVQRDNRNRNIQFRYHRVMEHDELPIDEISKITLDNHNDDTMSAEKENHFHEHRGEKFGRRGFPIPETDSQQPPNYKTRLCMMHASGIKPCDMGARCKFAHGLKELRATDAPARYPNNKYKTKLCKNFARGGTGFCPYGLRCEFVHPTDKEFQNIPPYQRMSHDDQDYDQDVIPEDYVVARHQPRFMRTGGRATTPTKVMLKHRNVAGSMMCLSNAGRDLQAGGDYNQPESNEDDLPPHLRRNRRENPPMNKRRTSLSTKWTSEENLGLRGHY
EBV gp42 inh: inhibitors of Epstein-Barr virus glycoprotein 42; Q1HVG2; Fluorescence polarization binding assay, mP read-out; inhibition, % (tested at 21.74 µM); 220,000 tested, 0.42% active; AID 1085; in the data active means inhibition above about 50%
Target sequence (Q1HVG2 whole entry, looked up): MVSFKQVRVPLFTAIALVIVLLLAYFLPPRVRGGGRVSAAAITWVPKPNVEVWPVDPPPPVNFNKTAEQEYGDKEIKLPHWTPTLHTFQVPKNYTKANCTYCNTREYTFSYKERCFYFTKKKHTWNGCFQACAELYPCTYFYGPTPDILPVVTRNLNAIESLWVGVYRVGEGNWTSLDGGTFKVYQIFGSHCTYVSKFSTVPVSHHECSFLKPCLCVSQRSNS
BCLXL inh: Bcl-xL (human) inhibition | Q07817 | inhibition, % at 10.9 µM | 320,000 tested, 0.7% active | GST-Bcl-xL / FITC-Bim BH3 peptide fluorescence polarization;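 active means inhibition above the mean of all tested compounds plus 3 SD, cutoff set per campaign, cut at about 30% in these data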;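 further: 0% = DMSO wells and 100% = unlabeled Bim-BH3 peptide competitor; inhibitors lower millipolarization by displacing the labeled peptide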
MCL1 BIM primary: disrupts human MCL1 binding to BIM-BH3 peptide | AID 2057 | GST-MCL1 / FITC-Bim-BH3 fluorescence polarization | 320,000 tested, 0.68% active | inhibition, % at 10.9 µM;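 active means inhibition above the mean inhibition of all tested compounds plus 3 SD, set per campaign, cut at about 40% in these data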;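 further: 0% = DMSO wells and 100% = unlabeled Bim-BH3 peptide control; higher means more loss of mP so more displacement of Bim peptide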
BCLXL inh confirm: counter-screen for MCL1 inhibitors: confirmation of human Bcl-xL inhibitors. inhibition, % at 10.9 µM. 1,700 tested, 54% active. GST-Bcl-xL / FITC-Bim BH3 peptide FP binding. shares compounds with MCL1 BIM primary;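 active means inhibition above a cutoff equal to the mean inhibition of all tested compounds plus 3 SD, cut at about 30% in these data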;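 further: 0% = DMSO wells and 100% = unlabeled Bim BH3 control peptide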
MCL1 inh confirm: confirmation of human MCL1 and BIM-BH3 interaction inhibitors; GST-MCL1 / FITC-Bim-BH3 fluorescence polarization; inhibition, % at 10.9 µM; shares compounds with MCL1 BIM primary; 1,700 tested, 61% active;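 active means inhibition above the average of all tested compounds plus 3 SD, cut at about 40% in these data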;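 further: 0% = DMSO wells and 100% = unlabeled Bim-BH3 control peptide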
GLD1 RNA confirm: confirmation of C. elegans GLD-1 TGE RNA binding inhibitors. AID 2459. 550 tested, 10% active. shares compounds with GLD-1 TGE inh. inhibition, % at 5.96 µM. GLD-1/FL-TGE RNA fluorescence polarization, biochemical;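 active means average inhibition across triplicates above the hit cutoff set in the primary screen, cut at about 32% in these data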;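 further: 0% = GLD-1 with RNA probe and DMSO and 100% = wells lacking GLD-1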
* hit, by the source's call; ? = inconclusive; nt = no result shown; + = active, no number. Most compounds without a hit are left out; they make up all but 1.3% or so of the library.

SMILES | GLD-1 TGE inh | MEX-5 binding | EBV gp42 inh | BCLXL inh | MCL1 BIM primary | BCLXL inh confirm | MCL1 inh confirm | GLD1 RNA confirm
CCOc1ccccc1C(=O)OCC(=O)NCC1CCCCC1 | 0.9 | -1.9 | nt | -8.3 | -12.5 | nt | nt | nt
CSc1nc2nc3c(cc2c(=O)n1-c1ccccc1C)COC(C)(C)C3 | 45.9* | -0.5 | -16.3 | 57.1* | 59.3* | -4.4 | -0.2 | -6.3
CC(=O)NN1C(=O)/C(=C\c2ccc(O)cc2)SC1=S | -81.3 | ? | -103.4 | -13.2 | -14.0 | nt | nt | nt
Nc1cccc2c1C(=O)N(c1ccccc1)C2=O | 70.5* | -25.8* | nt | 69.0* | 80.1* | 64.6* | 78.8* | 67.2*
CCOc1cc(/C=N/NC(=O)C(N)=O)cc(Br)c1O | -0.8 | 1.9 | 7.3 | -0.2 | 28.7 | nt | nt | nt
O=C(O)CCNc1cc(N2CCN(C(=O)c3ccco3)CC2)c2noc3c2c1C(=O)c1ccccc1-3 | 37.5* | ? | nt | 78.1* | 92.8* | 59.4* | -111.1 | -216.1
Cc1cc2cc(CNC(=O)CCC(=O)O)ccc2n1C | 16.7 | -4.3 | -18.3 | 18.0 | 14.6 | nt | nt | nt
Cc1cccc(N2CCN(C(=O)C3COc4ccccc4O3)CC2)c1C (stereo unspecified) | 100.1* | -0.4 | 12.5 | -0.3 | 0.4 | nt | nt | 0.3
COc1ccc(NC(=O)c2ccc(-c3ccc(C(C)=O)cc3)o2)cn1 | 56.6* | nt | nt | 68.8* | 59.7* | 55.3* | 65.2* | 44.9*
COC(=O)c1c(NC(=O)CSc2ncn[nH]2)sc(C)c1C | 32.2* | -0.8 | nt | 56.2* | 70.8* | 1.2 | 6.2 | -8.6
C=CCc1cccc(/C=N/n2c(C)nnc2C)c1O | 30.9* | -22.0 | 30.2 | 24.0 | 29.4 | nt | nt | 34.7*
Cc1ccc2[nH]c3c(c2c1)CN(C(=O)CN1CCSCC1)CC3 | nt | -12.0 | 4.3 | nt | nt | nt | nt | nt
COC(=O)c1ccc2c(c1)SC1=C(CCCC1=O)N2 | 96.2* | -2.0 | 145.5* | 148.5* | 176.8* | 118.2* | 161.0* | 47.9*
O=C(CSc1nnc(NC(=O)C2CC2)s1)Nc1ccc2c(c1)OCCO2 | 0.8 | -2.2 | -26.0 | 2.0 | 0.2 | nt | nt | nt
Cc1nc(SCC(=O)Nc2c(C)n(C)n(-c3ccccc3)c2=O)[nH]c(=O)c1Cc1ccccc1 | 47.4* | 1.9 | -7.5 | 55.2* | 70.7* | 10.9 | 4.7 | 7.4
CCOC(=O)N1CCc2[nH]c3ccc(C)cc3c2C1 | 52.8* | -6.2 | 5.2 | 65.8* | 62.5* | 9.3 | 8.3 | 10.7
CCOc1ccc(N=C/C=C/c2ccccc2)c(O)c1 | 72.1* | -3.6 | 0.3 | 83.8* | 87.2* | 14.1 | 20.1 | 2.6
O=c1[nH]c2cc3c(cc2cc1CN(Cc1nnnn1CC1CCCO1)C1CCCCC1)OCO3 (stereo unspecified) | 43.2* | -6.3 | 57.4* | 76.7* | 84.9* | 45.1* | 67.9* | -2.4
COc1ccc2c(c1)c(=O)c(C(=O)c1ccc(F)cc1)cn2CC(=O)Nc1ccc(F)cc1 | 69.0* | 0.8 | -3.1 | 75.4* | 71.1* | 4.0 | -6.4 | -1.8
Cc1ccc(-c2cc(-c3ccco3)c(C#N)c(=O)[nH]2)cc1 | 50.2* | -40.1* | 48.2 | 78.7* | 96.2* | 26.1 | 53.1* | -13.8
Cc1c(N=C2N=C(NC(=O)NC(C)(C)C)c3ccccc32)c(=O)n(-c2ccccc2)n1C | 6.2 | -2.2 | -7.9 | 2.3 | 4.6 | nt | nt | nt
CNc1cccc2c1C(=O)c1ccccc1C2=O | 45.9* | -10.7 | 78.4* | 82.3* | 92.2* | 83.6* | 95.4* | 9.7
Cc1cc(C(=O)N/N=C/c2c(CO)cnc(C)c2O)c2ccccc2n1 | -4.9 | -4.2 | nt | 8.6 | 11.8 | nt | nt | nt
COc1ccc(NC(=O)Nc2cc(C)cc(C)c2)cn1 | 48.0* | -36.4* | 29.2 | 58.4* | 58.0* | 62.2* | 79.5* | 42.6*
COC(=O)CCCC1=CC2=CC(=O)C(C)(OC(=O)c3cccs3)C(=O)C2=CN1c1ccccc1 (stereo unspecified) | 14.9 | -6.9 | nt | 16.8 | 16.3 | nt | nt | nt
SMILES | GLD-1 TGE inh | MEX-5 binding | EBV gp42 inh | BCLXL inh | MCL1 BIM primary | BCLXL inh confirm | MCL1 inh confirm | GLD1 RNA confirm
CCO/C=N/Nc1nc(C(F)(F)F)nc2c1cnn2Cc1ccccc1 | 4.5 | -2.6 | nt | 3.5 | 6.3 | nt | nt | nt
O=C1N=C(N2CCN(c3cccc4ccccc34)CC2)S/C1=C/c1cccs1 | 4.7 | 2.0 | -20.3 | -1.1 | 2.4 | nt | nt | nt
CCOC(=O)N1CCC2(CC1)C(C#N)=C(N)Oc1n[nH]c(C)c12 | -0.2 | -0.6 | 4.6 | 4.3 | 5.3 | nt | nt | nt
Cc1ccccc1CS(=O)(=O)CCC(=O)NCCN1CCN(c2cccc(Cl)c2)CC1 | 62.1* | -0.1 | -28.6 | 62.4* | 58.9* | 10.2 | 24.2 | -2.5
C=C1c2cccc(O)c2C(O)=C2C(=O)[C@]3(O)C(O)=C(C(N)=O)C(=O)[C@@H](N(C)C)[C@@H]3[C@@H](O)[C@H]12 | 36.4* | -31.8* | -13.4 | 63.8* | 107.5* | 36.0* | 86.7* | -1.8
O=C(NCc1ccco1)C(c1cccnc1)N(C(=O)Cn1nnc2ccccc21)c1ccc(F)cc1 (stereo unspecified) | 0.9 | -0.4 | -8.6 | 10.0 | 15.9 | nt | nt | nt
O=C(CSc1nccn1Cc1ccccc1)NCc1ccccc1 | 1.7 | 0.0 | -10.2 | -0.5 | -2.4 | nt | nt | nt
COc1ccc2[nH]c(C)c(CCN(Cc3cccs3)C(=S)Nc3ccc(F)cc3)c2c1 | 48.9* | -5.9 | 4.0 | 73.0* | 74.6* | 40.5* | 51.8* | -0.7
CCOC(=O)/C(C#N)=C/c1cc2cc(C)c(C)cc2nc1Cl | -9.2 | -3.0 | -19.1 | -4.1 | -10.6 | nt | nt | nt
O=C(NCc1ccccn1)C(C(=O)c1cccc([N+](=O)[O-])c1)n1cc(Cl)ccc1=O (stereo unspecified) | -2.4 | 1.5 | -20.4 | 4.6 | 7.7 | nt | nt | nt
O=C(/C=C/c1ccncc1)c1cc(Cl)ccc1O | -9.7 | 2.1 | 5.1 | 6.3 | 2.8 | nt | nt | nt
CCCCC(=O)Nc1ccccc1CC | 6.1 | -1.6 | -16.1 | 2.7 | -4.5 | nt | nt | nt
CCNC(=O)CC1C(=O)N(CC)C(=S)N1NC(=O)c1cccnc1 (stereo unspecified) | 0.5 | 0.1 | -10.4 | -1.1 | 0.4 | nt | nt | nt
CC1(C)CC(=O)C2=C(C1)Nc1ccccc1S2 | 48.7* | ? | 37.9 | 56.1* | 58.8* | 56.0* | 62.3* | 18.9
COCCN1CN(S(=O)(=O)c2ccccc2)c2nc3ccccc3nc21 | 58.7* | 1.7 | 20.3 | 62.0* | 55.3* | 30.5* | 43.3* | 13.3
O=C(Nc1ccc2nc(-c3ccco3)c(-c3ccco3)nc2c1)N1CCCCCC1 | 40.7* | -10.8 | 78.1* | 105.1* | 117.6* | nt | nt | 27.2
CCCC(=O)NCc1ccc2c(c1)cc(C)n2C | 54.3* | -4.2 | -1.9 | 48.3* | 52.4* | 11.4 | 4.3 | 10.4
